# Assay results as given in PMC7862700, “An all-to-all approach to the identification of sequence-specific readers for epigenetic DNA modifications on cytosine”.
# How the values were obtained:
# Assay in all cases: DAPPL (digital affinity profiling via proximity ligation, sequencing); 10 mM Tris-HCl pH 7.5, 50 mM NaCl, 1 mM DTT, 4% glycerol, room temperature, 30 min; GST-TFs on glutathione beads, 16-mer random dsDNA library, 0.1% formaldehyde crosslink after washing; high values mean tight binding
# FEV = biological target: T1, FEV (Homo sapiens, UniProt Q99581 1-238); conditions: protein: recombinant; tags: N-terminal GST; dsDNA, one strand shown
# T1 sequence: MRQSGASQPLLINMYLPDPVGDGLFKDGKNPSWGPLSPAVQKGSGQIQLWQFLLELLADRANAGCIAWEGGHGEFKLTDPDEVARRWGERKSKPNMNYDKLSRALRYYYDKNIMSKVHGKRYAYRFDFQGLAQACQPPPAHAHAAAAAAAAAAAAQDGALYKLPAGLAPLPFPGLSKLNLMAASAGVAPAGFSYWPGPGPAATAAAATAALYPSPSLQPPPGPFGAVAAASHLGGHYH
# How it was run: (§1)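 The binding signal reported is, for every hexamer, its read frequency for a factor over its read frequency for the tag-only sample. Reads came from pools of yeast-expressed, GST-fused human transcription factors on glutathione beads, barcoded with DNA and mixed with that sample, which were incubated with 200 nmole of a random double-stranded 16-mer DNA library in Tris/NaCl/DTT/glycerol buffer at room temperature for 30 min. After washing, the pools were crosslinked with 0.1% formaldehyde, proximity-ligated with BsaI/T4 ligase for 1 h at 37 °C, PCR-amplified and sequenced on an Illumina NextSeq500.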
# ETV5 = ETV5 (Homo sapiens, UniProt P41161 1-510); conditions: protein: recombinant; tags: N-terminal GST; dsDNA, one strand shown
# How it was run: as §1
# HSF1 = HSF1 (Homo sapiens, UniProt Q00613 1-529); conditions: protein: recombinant; tags: N-terminal GST; chain copies: 3; dsDNA, one strand shown
# How it was run: as §1
# SPIC = biological target: T2, SPIC (Homo sapiens, UniProt Q8N5J4 1-248); conditions: protein: recombinant; tags: N-terminal GST; dsDNA, one strand shown
# T2 sequence: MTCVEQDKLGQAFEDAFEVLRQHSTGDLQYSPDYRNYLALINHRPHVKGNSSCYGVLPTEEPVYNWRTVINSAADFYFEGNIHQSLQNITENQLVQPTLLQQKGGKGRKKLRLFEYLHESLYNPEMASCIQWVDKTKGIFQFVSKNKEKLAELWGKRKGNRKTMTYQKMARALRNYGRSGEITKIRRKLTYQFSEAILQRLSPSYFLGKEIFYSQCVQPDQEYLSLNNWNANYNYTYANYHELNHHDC
# How it was run: as §1
# ELF4 = ELF4 (Homo sapiens, UniProt Q99607 1-663); conditions: protein: recombinant; tags: N-terminal GST; dsDNA, one strand shown
# How it was run: as §1
# ELK4 = biological target: T3, ELK4 (Homo sapiens, UniProt P28324-2 1-405); conditions: protein: recombinant; tags: N-terminal GST; dsDNA, one strand shown
# T3 sequence: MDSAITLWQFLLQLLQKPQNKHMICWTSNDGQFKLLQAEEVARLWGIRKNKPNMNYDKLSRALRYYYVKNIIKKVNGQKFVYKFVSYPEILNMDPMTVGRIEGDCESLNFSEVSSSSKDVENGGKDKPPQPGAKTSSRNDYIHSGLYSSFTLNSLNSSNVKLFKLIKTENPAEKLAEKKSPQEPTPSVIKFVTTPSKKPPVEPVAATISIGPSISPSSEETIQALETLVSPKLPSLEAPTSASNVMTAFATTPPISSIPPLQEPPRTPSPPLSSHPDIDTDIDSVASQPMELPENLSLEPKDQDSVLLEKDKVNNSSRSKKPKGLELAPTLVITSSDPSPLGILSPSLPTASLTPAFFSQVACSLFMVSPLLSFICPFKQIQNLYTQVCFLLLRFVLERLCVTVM
# How it was run: as §1
# ETV2 = biological target: T4, ETV2 (Homo sapiens, UniProt O00321 1-342); conditions: protein: recombinant; tags: N-terminal GST; dsDNA, one strand shown
# T4 sequence: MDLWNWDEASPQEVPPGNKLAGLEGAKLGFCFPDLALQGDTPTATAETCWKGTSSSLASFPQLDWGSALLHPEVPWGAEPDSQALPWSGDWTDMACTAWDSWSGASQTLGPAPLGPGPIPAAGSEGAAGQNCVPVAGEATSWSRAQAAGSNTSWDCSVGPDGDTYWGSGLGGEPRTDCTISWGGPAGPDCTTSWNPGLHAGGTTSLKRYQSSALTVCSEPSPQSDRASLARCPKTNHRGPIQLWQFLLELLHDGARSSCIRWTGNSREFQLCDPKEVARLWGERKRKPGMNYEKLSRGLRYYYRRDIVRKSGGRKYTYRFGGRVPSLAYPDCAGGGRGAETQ
# How it was run: as §1
# ELF3 = biological target: T5, ELF3 (Homo sapiens, UniProt P78545 1-371); conditions: protein: recombinant; tags: N-terminal GST; dsDNA, one strand shown
# T5 sequence: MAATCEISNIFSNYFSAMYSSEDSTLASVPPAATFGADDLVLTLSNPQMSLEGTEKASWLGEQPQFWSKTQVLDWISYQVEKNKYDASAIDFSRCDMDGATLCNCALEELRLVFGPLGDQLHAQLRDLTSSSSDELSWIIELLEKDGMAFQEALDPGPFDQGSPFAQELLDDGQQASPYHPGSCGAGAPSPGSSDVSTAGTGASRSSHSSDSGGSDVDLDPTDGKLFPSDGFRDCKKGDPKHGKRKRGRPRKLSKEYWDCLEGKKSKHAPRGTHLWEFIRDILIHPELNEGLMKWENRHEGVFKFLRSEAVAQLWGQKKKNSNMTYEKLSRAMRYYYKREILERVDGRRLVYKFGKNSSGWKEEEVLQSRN
# How it was run: as §1
# CRX = CRX (Homo sapiens, UniProt O43186 1-299); conditions: protein: recombinant; tags: N-terminal GST; dsDNA, one strand shown
# How it was run: as §1
# ETV1 = ETV1 (Homo sapiens, UniProt P50549 1-477); conditions: protein: recombinant; tags: N-terminal GST; dsDNA, one strand shown
# How it was run: as §1
# ERF = biological target: T6, ERF (Homo sapiens, UniProt P50548 1-548); conditions: protein: recombinant; tags: N-terminal GST; dsDNA, one strand shown
# T6 sequence: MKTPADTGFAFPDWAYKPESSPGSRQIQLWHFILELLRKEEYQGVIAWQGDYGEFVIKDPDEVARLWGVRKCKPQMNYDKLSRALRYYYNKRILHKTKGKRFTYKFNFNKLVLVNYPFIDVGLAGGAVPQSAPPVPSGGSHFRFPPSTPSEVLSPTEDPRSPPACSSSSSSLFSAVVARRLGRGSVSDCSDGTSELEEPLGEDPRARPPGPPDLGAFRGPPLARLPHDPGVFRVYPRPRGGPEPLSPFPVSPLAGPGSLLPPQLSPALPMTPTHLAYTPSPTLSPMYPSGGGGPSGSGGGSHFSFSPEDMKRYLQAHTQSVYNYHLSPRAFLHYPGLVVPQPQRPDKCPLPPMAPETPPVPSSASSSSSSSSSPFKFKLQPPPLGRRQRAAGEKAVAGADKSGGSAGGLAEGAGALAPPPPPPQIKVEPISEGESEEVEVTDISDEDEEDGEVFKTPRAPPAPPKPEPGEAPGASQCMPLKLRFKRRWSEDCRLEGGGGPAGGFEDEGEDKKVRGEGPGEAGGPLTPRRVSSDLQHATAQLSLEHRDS
# How it was run: as §1
# ETV3L = biological target: T7, ETV3L (Homo sapiens, UniProt Q6ZN32 1-361); conditions: protein: recombinant; tags: N-terminal GST; dsDNA, one strand shown
# T7 sequence: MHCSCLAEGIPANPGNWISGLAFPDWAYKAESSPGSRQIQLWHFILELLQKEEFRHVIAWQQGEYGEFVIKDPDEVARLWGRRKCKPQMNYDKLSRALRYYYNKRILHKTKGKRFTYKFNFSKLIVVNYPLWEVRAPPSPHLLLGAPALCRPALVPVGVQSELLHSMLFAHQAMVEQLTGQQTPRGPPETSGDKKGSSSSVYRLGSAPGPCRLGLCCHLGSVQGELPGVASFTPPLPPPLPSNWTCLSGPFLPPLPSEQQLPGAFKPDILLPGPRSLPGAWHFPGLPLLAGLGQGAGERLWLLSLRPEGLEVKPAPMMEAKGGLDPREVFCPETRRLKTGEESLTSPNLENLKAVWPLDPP
# How it was run: as §1
# ETS2 = biological target: T8, ETS2 (Homo sapiens, UniProt P15036 1-469); conditions: protein: recombinant; tags: N-terminal GST; dsDNA, one strand shown
# T8 sequence: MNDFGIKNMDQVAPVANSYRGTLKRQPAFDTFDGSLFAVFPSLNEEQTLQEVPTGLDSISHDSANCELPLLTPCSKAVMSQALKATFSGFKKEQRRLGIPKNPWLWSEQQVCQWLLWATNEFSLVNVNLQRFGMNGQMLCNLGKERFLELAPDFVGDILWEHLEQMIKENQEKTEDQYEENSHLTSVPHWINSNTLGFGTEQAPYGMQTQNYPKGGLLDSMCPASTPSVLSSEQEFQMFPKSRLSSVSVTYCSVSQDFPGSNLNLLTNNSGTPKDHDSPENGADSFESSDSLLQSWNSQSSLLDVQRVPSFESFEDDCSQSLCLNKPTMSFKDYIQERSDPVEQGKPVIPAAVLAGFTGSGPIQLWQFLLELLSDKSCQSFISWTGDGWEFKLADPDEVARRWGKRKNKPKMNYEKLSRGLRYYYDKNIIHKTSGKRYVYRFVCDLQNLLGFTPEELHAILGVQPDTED
# How it was run: as §1
# SPDEF = biological target: T9, SPDEF (Homo sapiens, UniProt O95238 1-335); conditions: protein: recombinant; tags: N-terminal GST; dsDNA, one strand shown
# T9 sequence: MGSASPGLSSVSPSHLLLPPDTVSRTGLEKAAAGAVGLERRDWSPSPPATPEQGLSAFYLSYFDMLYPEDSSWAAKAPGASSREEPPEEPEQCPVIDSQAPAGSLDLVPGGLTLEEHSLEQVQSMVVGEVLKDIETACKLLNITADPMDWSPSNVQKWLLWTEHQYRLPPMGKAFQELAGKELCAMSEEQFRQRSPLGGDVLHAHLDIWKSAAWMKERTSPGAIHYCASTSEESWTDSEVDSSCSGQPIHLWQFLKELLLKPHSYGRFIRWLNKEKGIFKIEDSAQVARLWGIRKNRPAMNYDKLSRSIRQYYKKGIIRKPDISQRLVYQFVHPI
# How it was run: as §1
# ETV7 = biological target: T10, ETV7 (Homo sapiens, UniProt Q9Y603 1-341); conditions: protein: recombinant; tags: N-terminal GST; dsDNA, one strand shown
# T10 sequence: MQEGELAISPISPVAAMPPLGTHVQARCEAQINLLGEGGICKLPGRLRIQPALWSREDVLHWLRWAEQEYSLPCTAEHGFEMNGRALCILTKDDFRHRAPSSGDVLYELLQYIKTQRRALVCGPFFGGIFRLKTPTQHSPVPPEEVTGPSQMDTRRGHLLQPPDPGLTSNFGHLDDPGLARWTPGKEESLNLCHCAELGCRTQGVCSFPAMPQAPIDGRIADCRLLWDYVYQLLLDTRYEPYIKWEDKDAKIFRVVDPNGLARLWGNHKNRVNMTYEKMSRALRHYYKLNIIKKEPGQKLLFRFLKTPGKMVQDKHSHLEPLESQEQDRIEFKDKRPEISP
# How it was run: as §1
# ELF5 = biological target: T11, ELF5 (Homo sapiens, UniProt Q9UKW6-2 1-255); conditions: protein: recombinant; tags: N-terminal GST; dsDNA, one strand shown
# T11 sequence: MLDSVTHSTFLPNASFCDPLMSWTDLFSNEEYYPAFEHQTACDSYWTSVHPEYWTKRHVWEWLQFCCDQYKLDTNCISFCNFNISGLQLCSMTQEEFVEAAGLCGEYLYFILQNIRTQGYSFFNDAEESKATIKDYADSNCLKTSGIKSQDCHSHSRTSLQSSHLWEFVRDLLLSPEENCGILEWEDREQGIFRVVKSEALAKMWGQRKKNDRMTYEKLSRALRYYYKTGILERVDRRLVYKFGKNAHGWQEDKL
# How it was run: as §1
# ETV3 = biological target: T12, ETV3 (Homo sapiens, UniProt P41162-2 1-143); conditions: protein: recombinant; tags: N-terminal GST; dsDNA, one strand shown
# T12 sequence: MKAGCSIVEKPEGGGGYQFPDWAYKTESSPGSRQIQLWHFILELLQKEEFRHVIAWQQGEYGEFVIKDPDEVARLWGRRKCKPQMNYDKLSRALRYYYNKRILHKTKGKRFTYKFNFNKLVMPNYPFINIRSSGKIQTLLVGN
# How it was run: as §1
# ETV6 = ETV6 (Homo sapiens, UniProt P41212 1-452); conditions: protein: recombinant; tags: N-terminal GST; dsDNA, one strand shown
# How it was run: as §1
# Chain of ELF4 (Q99607 whole entry): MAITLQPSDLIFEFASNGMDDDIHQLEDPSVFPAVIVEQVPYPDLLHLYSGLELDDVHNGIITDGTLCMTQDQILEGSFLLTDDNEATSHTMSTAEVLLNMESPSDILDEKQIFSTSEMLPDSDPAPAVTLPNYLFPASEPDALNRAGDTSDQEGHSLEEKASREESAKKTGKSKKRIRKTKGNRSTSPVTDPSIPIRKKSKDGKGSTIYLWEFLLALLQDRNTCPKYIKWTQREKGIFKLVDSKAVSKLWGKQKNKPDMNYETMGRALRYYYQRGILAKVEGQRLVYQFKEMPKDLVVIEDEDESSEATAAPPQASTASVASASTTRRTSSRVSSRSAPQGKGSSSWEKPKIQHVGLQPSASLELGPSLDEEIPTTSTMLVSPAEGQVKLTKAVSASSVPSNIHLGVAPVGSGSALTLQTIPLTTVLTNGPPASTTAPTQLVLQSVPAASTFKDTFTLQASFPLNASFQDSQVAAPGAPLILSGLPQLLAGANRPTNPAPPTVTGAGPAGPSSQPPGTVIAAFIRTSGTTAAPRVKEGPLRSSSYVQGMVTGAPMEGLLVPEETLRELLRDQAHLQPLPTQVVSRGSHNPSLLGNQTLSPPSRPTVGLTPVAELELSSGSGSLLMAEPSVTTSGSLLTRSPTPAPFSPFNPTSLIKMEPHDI
# Chain of ETV5 (P41161 whole entry): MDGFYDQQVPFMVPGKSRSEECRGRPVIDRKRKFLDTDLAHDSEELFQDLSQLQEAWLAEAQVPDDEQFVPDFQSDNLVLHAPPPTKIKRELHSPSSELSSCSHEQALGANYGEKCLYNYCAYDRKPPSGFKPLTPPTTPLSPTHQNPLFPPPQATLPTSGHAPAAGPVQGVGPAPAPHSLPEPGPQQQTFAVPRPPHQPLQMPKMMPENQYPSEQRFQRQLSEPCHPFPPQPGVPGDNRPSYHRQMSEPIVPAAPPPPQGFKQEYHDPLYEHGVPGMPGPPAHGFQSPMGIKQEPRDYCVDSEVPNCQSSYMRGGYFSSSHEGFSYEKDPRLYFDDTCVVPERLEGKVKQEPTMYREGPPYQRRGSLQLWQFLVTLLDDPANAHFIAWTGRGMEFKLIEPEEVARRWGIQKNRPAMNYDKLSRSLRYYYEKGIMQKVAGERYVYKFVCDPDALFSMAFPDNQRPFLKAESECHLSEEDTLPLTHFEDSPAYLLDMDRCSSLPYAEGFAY
# Chain of ETV6 (P41212 whole entry): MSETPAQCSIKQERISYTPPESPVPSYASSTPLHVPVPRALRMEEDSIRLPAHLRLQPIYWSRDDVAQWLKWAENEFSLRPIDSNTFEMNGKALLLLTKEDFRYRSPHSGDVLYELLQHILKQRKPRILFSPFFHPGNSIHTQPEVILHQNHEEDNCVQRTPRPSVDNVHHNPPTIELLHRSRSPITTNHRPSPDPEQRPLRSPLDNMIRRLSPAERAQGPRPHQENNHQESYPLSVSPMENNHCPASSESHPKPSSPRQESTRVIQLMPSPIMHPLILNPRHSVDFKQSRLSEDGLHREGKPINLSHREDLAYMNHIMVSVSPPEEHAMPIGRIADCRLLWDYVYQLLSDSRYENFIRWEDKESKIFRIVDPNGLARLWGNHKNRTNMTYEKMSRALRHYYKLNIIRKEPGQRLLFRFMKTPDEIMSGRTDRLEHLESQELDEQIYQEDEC
# Chain of HSF1 (Q00613 whole entry): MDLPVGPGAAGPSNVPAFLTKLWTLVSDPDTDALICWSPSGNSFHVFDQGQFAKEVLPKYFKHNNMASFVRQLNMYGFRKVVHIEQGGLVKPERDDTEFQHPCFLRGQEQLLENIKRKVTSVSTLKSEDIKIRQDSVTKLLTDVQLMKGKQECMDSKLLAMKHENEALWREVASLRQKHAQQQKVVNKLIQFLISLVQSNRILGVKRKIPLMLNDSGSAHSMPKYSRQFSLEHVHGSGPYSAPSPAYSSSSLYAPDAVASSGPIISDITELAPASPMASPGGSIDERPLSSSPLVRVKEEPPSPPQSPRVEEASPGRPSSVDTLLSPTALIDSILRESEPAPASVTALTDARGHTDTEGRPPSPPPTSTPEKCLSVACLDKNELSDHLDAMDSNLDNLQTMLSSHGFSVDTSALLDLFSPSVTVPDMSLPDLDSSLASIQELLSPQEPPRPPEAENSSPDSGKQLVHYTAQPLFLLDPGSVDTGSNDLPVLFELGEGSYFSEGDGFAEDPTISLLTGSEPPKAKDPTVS
# Chain of ETV1 (P50549 whole entry): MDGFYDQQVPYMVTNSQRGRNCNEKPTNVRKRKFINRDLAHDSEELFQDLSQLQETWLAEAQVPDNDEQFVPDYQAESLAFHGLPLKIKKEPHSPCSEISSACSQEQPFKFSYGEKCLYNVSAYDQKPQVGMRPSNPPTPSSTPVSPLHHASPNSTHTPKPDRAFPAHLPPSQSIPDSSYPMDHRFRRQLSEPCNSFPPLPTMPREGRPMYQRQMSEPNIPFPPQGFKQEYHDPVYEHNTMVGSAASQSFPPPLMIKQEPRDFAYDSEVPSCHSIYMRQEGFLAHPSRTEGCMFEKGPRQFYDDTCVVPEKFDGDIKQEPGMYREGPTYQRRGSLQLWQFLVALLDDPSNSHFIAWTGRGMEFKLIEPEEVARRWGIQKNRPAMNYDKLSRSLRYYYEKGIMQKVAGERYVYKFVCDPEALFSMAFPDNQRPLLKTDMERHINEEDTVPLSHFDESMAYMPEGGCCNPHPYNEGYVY
# Chain of CRX (O43186 whole entry): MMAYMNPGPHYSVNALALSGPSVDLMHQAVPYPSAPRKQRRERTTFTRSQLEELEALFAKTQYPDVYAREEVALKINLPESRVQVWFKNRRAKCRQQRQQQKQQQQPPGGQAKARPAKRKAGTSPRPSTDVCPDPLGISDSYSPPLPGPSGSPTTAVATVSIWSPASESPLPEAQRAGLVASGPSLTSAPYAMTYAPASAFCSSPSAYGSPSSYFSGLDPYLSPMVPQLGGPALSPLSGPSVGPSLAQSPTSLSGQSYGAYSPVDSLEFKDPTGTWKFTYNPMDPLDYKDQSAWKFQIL
sequence,measurement,setting,value
CTTGGA,binding signal,FEV,"1.04 fold enrichment (6-mer frequency, TF over GST control)"
same,binding signal,ETV5,"1.12 fold enrichment (6-mer frequency, TF over GST control)"
same,binding signal,HSF1,"1.26 fold enrichment (6-mer frequency, TF over GST control)"
same,binding signal,SPIC,"1.2 fold enrichment (6-mer frequency, TF over GST control)"
same,binding signal,ELF4,"1.21 fold enrichment (6-mer frequency, TF over GST control)"
same,binding signal,ELK4,"1.09 fold enrichment (6-mer frequency, TF over GST control)"
same,binding signal,ETV2,"1.12 fold enrichment (6-mer frequency, TF over GST control)"
same,binding signal,ELF3,"1.3 fold enrichment (6-mer frequency, TF over GST control)"
same,binding signal,CRX,"1.17 fold enrichment (6-mer frequency, TF over GST control)"
same,binding signal,ETV1,"1.17 fold enrichment (6-mer frequency, TF over GST control)"
same,binding signal,ERF,"1.12 fold enrichment (6-mer frequency, TF over GST control)"
same,binding signal,ETV3L,"1.11 fold enrichment (6-mer frequency, TF over GST control)"
same,binding signal,ETS2,"1.14 fold enrichment (6-mer frequency, TF over GST control)"
same,binding signal,SPDEF,"1.22 fold enrichment (6-mer frequency, TF over GST control)"
same,binding signal,ETV7,"1.14 fold enrichment (6-mer frequency, TF over GST control)"
same,binding signal,ELF5,"1.09 fold enrichment (6-mer frequency, TF over GST control)"
same,binding signal,ETV3,"1.08 fold enrichment (6-mer frequency, TF over GST control)"
same,binding signal,ETV6,"1.03 fold enrichment (6-mer frequency, TF over GST control)"
